From PubChem BioAssay (Tox21)
Results filed as inconclusive are left out. The source made the active and inactive calls. Unless noted, calls come from the whole dose curve; as a rule, active = well fitted curve in the direction sought with a large enough effect in the repeat runs; inconclusive = weak or mixed curves; inactive = no such curve, though single readings can be large; an effect the other way counts as inactive or inconclusive.

Key:
[1] = qHTS assay to identify small molecule antagonists of the thyroid receptor (TR) signaling pathway - cell viability counter screen (AID 743064); note: nearly all actives have a fitted effect of over 50% in size
How it was run: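 In-well cytotoxicity read by CellTiter-Fluor (30 min, 37 C) following 23.5 h exposure of GH3 cells bearing a TRE-luciferase sensor. Compounds were added alongside 1 nM (final) T3 to drive TR transactivation.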

[2] = qHTS assay to identify small molecule antagonists of the thyroid receptor (TR) signaling pathway (AID 743065); note: series mostly up to about 70 µM; nearly all actives have a fitted effect of over 55% in size
How it was run: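 Antagonism measured as loss of luciferase signal in GH3 cells stably carrying a TRE-luciferase reporter, co-treated with compound and T3 (1 nM final) for 23.5 h at 37 C. Viability was read in the same well by CellTiter-Fluor.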

[3] = system: thyroid hormone receptor (rat, GH3 cells); test: qHTS assay to identify small molecule agonists of the thyroid receptor (TR) signaling pathway (AID 743066; calls by dose curve)
[4] = biological target: Estrogen receptor (Homo sapiens) (UniProt P03372); test: qHTS assay to identify small molecule antagonists of the estrogen receptor alpha (ER-alpha) signaling pathway (AID 743069; active = well fitted curve in the direction sought with a large enough effect in the signal ratio in the repeat runs, not every such curve was filed as active; the % refers to the signal ratio)
Estrogen receptor (Homo sapiens), sequence (P03372 whole entry, looked up): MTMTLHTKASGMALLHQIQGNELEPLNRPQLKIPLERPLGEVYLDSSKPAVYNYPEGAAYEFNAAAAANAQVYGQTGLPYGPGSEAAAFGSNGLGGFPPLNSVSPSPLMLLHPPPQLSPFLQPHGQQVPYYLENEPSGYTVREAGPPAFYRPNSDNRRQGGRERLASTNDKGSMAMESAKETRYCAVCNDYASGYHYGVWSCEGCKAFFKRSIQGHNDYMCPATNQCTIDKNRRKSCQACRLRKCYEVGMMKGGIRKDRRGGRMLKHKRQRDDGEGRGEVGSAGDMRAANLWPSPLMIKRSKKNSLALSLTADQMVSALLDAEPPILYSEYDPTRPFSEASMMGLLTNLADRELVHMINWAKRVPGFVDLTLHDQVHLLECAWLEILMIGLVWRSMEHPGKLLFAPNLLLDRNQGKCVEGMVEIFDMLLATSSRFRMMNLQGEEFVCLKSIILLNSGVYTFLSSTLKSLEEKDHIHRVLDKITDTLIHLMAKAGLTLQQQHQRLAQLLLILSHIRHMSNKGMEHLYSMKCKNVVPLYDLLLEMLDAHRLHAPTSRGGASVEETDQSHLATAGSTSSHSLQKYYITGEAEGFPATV
How it was run: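 ER-alpha-UAS-bla GripTite HEK293 line; 2% charcoal-stripped FBS overnight; plated, 4 hr 37C/5% CO2; cpd in DMSO + 17beta-estradiol, 18 hr 37C; LiveBLAzer B/G FRET substrate 2 hr RT; fluorescence intensity.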

[5] = qHTS assay to identify small molecule antagonists of the estrogen receptor alpha (ER-alpha) signaling pathway - cell viability counter screen (AID 743074; calls by dose curve;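 note: HEK293 cells carrying ER-alpha-UAS-bla reporter stimulated with 17beta-estradiol; nearly all actives have a fitted effect of over 45% in size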)
[6] = biological target: Estrogen receptor (Homo sapiens) (UniProt P03372); test: qHTS assay to identify small molecule agonists of the estrogen receptor alpha (ER-alpha) signaling pathway (AID 743075; calls by dose curve;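 note: HEK293 GripTite cells with ER-alpha and UAS-driven beta-lactamase reporter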)
[7] = biological target: Estrogen receptor (Homo sapiens) (UniProt P03372); test: qHTS assay to identify small molecule agonists of the estrogen receptor alpha (ER-alpha) signaling pathway using the BG1 cell line (AID 743079); note: nearly all actives have a fitted effect of over 20% in size
[8] = qHTS assay to identify small molecule antagonists of the estrogen receptor alpha (ER-alpha) signaling pathway using the BG1 cell line (AID 743080; calls by dose curve;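 note: BG1 cells stimulated with 17beta-estradiol alongside compound; series mostly up to about 70 µM; nearly all actives have a fitted effect of over 25% in size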)
How it was run: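 BG1Luc4E2, endogenous ER-alpha, 4xERE-luc; 5 d charcoal-stripped FBS, phenol red free; 24 h plating; cpd + 17beta-estradiol 21.5 h, 37 C/5% CO2; CellTiter-Fluor viability 30 min, then ONE-Glo luciferase 30 min RT.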

[9] = qHTS assay to identify small molecule antagonists of the estrogen receptor alpha (ER-alpha) signaling pathway using the BG1 cell line - cell viability counter screen (AID 743081);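 note: compound given together with 17beta-estradiol as the ER stimulus; series mostly up to about 70 µM; nearly all actives have a fitted effect of over 45% in size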
Aromatase (Homo sapiens) = Aromatase (Homo sapiens) (UniProt P11511); test: qHTS assay to identify aromatase inhibitors (AID 743083); note: series mostly up to about 70 µM; nearly all actives have a fitted effect of over 55% in size
Aromatase (Homo sapiens), sequence (P11511 whole entry, looked up): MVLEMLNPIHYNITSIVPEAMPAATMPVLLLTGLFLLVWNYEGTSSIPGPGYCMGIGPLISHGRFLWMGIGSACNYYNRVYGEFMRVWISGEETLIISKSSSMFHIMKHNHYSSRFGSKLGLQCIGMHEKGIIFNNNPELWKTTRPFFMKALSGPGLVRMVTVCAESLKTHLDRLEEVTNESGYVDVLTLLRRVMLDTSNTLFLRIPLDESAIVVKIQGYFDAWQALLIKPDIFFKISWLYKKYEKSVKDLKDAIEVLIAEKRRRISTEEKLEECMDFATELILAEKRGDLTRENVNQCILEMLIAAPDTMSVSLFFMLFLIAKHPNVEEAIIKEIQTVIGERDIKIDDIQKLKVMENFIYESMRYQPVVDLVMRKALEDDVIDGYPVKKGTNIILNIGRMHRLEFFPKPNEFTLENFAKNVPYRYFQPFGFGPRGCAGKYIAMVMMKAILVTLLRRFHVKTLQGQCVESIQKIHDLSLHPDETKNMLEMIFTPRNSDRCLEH

[10] = qHTS assay to identify aromatase inhibitors - cell viability counter screen (AID 743084);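 note: cells stimulated with testosterone during compound exposure; nearly all actives have a fitted effect of over 55% in size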
[11] = biological target: Aryl hydrocarbon receptor (Homo sapiens) (UniProt P35869); test: qHTS assay to identify small molecule that activate the aryl hydrocarbon receptor (AhR) signaling pathway (AID 743085);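 note: HG2L7.5c1 human HepG2 liver cells with stably integrated DRE-driven firefly reporter; series mostly up to about 70 µM; nearly all actives have a fitted effect of over 15% in size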
Aryl hydrocarbon receptor (Homo sapiens), sequence (P35869 whole entry, looked up): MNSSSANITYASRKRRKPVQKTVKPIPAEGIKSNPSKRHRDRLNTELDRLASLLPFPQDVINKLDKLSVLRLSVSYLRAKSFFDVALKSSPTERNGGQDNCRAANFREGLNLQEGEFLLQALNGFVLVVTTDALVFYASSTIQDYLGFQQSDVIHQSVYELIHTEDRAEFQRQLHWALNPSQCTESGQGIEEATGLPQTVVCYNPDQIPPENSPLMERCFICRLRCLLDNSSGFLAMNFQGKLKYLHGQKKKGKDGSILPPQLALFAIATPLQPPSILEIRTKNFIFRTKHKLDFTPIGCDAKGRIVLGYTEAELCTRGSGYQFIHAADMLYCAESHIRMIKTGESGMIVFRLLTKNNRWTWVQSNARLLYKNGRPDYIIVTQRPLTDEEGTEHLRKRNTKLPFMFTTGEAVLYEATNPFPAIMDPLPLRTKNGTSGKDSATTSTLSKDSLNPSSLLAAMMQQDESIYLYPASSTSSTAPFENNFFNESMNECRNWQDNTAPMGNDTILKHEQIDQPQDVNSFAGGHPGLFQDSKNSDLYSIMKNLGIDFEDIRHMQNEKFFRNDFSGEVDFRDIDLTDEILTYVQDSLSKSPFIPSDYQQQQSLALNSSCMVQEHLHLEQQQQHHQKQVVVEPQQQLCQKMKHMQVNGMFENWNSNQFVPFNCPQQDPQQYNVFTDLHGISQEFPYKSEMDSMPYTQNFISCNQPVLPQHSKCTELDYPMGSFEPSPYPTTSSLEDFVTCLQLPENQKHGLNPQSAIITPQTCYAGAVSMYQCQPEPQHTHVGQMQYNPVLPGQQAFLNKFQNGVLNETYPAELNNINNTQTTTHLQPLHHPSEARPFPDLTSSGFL
How it was run: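 Luminescence (ONE-Glo) from a dioxin-responsive-element luciferase reporter in HG2L7.5c1 HepG2 cells after 24 hr compound exposure at 37C; viability measured by CellTiter-Fluor fluorescence beforehand.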

[12] = qHTS assay to identify small molecule that activate the aryl hydrocarbon receptor (AhR) signaling pathway - cell viability counter screen (AID 743086);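 note: HepG2 liver cells carrying the AhR DRE luciferase reporter; series mostly up to about 70 µM; nearly all actives have a fitted effect of over 45% in size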
How it was run: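 Cytotoxicity counter screen: CellTiter-Fluor signal (30 min, 37 C) in 4000 HepG2 cells/well carrying the DRE-luciferase reporter, following 24 h compound exposure at 37 C.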

[13] = biological target: Peroxisome proliferator-activated receptor gamma (Homo sapiens) (UniProt P37231); test: qHTS assay to identify small molecule agonists of the peroxisome proliferator-activated receptor gamma (PPARg) signaling pathway (AID 743094; active = well fitted activation curve with a large enough effect in the signal ratio in the repeat runs, not every such curve was filed as active; the % refers to the signal ratio)
Peroxisome proliferator-activated receptor gamma (Homo sapiens), sequence (P37231 whole entry, looked up): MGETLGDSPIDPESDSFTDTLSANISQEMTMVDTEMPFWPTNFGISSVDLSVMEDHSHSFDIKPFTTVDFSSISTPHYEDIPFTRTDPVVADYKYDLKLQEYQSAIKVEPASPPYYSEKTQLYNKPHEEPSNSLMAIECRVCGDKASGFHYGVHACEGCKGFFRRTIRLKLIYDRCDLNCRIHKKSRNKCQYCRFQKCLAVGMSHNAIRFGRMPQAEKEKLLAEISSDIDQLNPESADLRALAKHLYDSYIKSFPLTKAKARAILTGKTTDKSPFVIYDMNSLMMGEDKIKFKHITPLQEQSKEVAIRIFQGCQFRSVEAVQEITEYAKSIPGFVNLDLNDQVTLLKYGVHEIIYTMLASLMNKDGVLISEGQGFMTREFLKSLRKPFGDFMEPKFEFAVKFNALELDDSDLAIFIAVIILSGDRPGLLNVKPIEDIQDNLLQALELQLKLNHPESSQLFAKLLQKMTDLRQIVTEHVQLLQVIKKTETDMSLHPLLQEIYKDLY
How it was run: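 Compounds dissolved in DMSO were added to PPARg UAS-bla HEK293H cells for 17 h at 37C, and reporter expression was quantified by fluorescence intensity after 1 h with LiveBLAzer B/G FRET substrate.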

[14] = biological target: Peroxisome proliferator-activated receptor gamma (Homo sapiens) (UniProt P37231); test: qHTS assay to identify small molecule antagonists of the peroxisome proliferator-activated receptor gamma (PPARg) signaling pathway (AID 743191; calls by dose curve; note: series mostly up to about 63 µM; nearly all actives have a fitted effect of over 30% in size)
How it was run: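 Beta-lactamase reporter under UAS control in HEK293H PPARg-bla cells; compound treatment 17 h at 37C. Read-out: fluorescence intensity after 1 h room-temperature incubation with LiveBLAzer B/G FRET substrate.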

[15] = qHTS assay to identify small molecule antagonists of the peroxisome proliferator-activated receptor gamma (PPARg) signaling pathway - cell viability counter screen (AID 743194); note: nearly all actives have a fitted effect of over 55% in size
How it was run: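 Viability was measured as CellTiter-Glo luminescence in GeneBLAzer PPARg UAS-bla HEK293H cells. These cells had been exposed 17 h at 37 C to compounds together with rosiglitazone at 50 nM final, with the beta-lactamase readout taken in the same wells.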

[16] = qHTS assay for small molecule agonists of the antioxidant response element (ARE) signaling pathway (AID 743202; active = well fitted activation curve with a large enough effect in the signal ratio in the repeat runs, not every such curve was filed as active; the % refers to the signal ratio)
How it was run: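 Quantitative high-throughput format in HepG2 cells bearing an integrated ARE-beta-lactamase reporter. Compound exposure lasted 16 h at 37 C, and fluorescence was read 2 h after adding LiveBLAzer B/G substrate at room temperature.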

[17] = qHTS assay for small molecule agonists of the antioxidant response element (ARE) signaling pathway - cell viability counter screen (AID 743203; calls by dose curve; note: nearly all actives have a fitted effect of over 55% in size)
How it was run: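 Following 16 hrs of compound treatment at 37C, HepG2 cells with an ARE-controlled beta-lactamase gene were lysed with CellTiter-Glo. Luminescence was read after 30 min at room temperature.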

[18] = qHTS assay for small molecule activators of the heat shock response signaling pathway - cell viability counter screen (AID 743209); note: nearly all actives have a fitted effect of over 50% in size
How it was run: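 Readout: CellTiter-Glo luminescence, 30 min at room temperature. System: HSE-bla HeLa cells, 1500/well, plated overnight. Treatment: compounds in DMSO, 5 h at 37 C.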

[19] = qHTS assay for small molecule activators of the heat shock response signaling pathway (AID 743210; active = well fitted activation curve with a large enough effect in the signal ratio in the repeat runs, with a control signal flat, not every such curve was filed as active; the % refers to the signal ratio;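 note: HeLa cells with beta-lactamase reporter driven by heat shock elements; series mostly up to about 63 µM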)
How it was run: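 HeLa HSE-bla cells, overnight plating; cpd in DMSO 5 h, 37 C; LiveBLAzer B/G FRET substrate 2.5 h RT; fluorescence intensity read.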

Measured: Potency

O=C(O)c1cccc(C(F)(F)F)c1
inactive: [1] | [2] | [3] | [4] | [5] | [6] | [7] | [8] | [9] | Aromatase (Homo sapiens) | [10] | [11] | [12] | [13] | [14] | [15] | [16] | [17] | [18] | [19]

Clc1ccnc(Cl)n1
inactive: [1] | [2] | [3] | [4] | [5] | [6] | [7] | [8] | [9] | Aromatase (Homo sapiens) | [10] | [11] | [12] | [13] | [14] | [15] | [17] | [18] | [19]

ClCCl
inactive: [1] | [2] | [3] | [4] | [5] | [6] | [7] | [8] | [9] | Aromatase (Homo sapiens) | [10] | [11] | [12] | [13] | [14] | [15] | [16] | [17] | [18] | [19]

COC(C)=O
inactive: [1] | [2] | [3] | [4] | [5] | [6] | [7] | [8] | [9] | Aromatase (Homo sapiens) | [10] | [11] | [12] | [13] | [15] | [16] | [17] | [18] | [19]

CCCCCc1ccc(Cl)cc1
inactive: [1] | [2] | [3] | [4] | [5] | [6] | [7] | [8] | [9] | Aromatase (Homo sapiens) | [10] | [11] | [12] | [13] | [14] | [15] | [17] | [18] | [19]

CCC(COC(=O)CCS)(COC(=O)CCS)COC(=O)CCS
inactive: [1] | [2] | [3] | [4] | [5] | [6] | [7] | [8] | [9] | Aromatase (Homo sapiens) | [10] | [11] | [12] | [13] | [14] | [15] | [17] | [18]

OC1CCCc2ccccc21 (centres undefined)
inactive: [1] | [2] | [3] | [4] | [5] | [6] | [7] | [8] | [9] | Aromatase (Homo sapiens) | [10] | [11] | [12] | [13] | [14] | [15] | [16] | [18] | [19]
